The text below walks through data of PMC7862700, “An all-to-all approach to the identification of sequence-specific readers for epigenetic DNA modifications on cytosine”.

Holding throughout (test): DAPPL (digital affinity profiling via proximity ligation, sequencing); 10 mM Tris-HCl pH 7.5, 50 mM NaCl, 1 mM DTT, 4% glycerol, room temperature, 30 min; GST-TFs on glutathione beads, 16-mer random dsDNA library, 0.1% formaldehyde crosslink after washing; high values mean tight binding
In one assay the target is T1, FLI1 (Homo sapiens, UniProt Q01543 1-452).
T1 sequence: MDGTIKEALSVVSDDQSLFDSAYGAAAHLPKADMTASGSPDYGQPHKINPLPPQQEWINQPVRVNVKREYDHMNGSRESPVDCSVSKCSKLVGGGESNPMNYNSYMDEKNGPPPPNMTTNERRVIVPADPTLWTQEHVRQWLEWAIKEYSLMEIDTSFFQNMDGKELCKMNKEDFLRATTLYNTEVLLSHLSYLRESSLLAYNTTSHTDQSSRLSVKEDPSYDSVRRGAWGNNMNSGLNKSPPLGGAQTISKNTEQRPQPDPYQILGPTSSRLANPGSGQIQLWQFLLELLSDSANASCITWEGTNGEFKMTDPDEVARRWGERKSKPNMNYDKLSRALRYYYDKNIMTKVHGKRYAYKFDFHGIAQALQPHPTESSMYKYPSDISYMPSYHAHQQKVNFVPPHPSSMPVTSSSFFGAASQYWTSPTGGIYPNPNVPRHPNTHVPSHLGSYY
To be noted: protein: recombinant; tags: N-terminal GST; dsDNA, one strand shown. In a few lines:
(§1)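 The binding signal reported is, for every hexamer, its read frequency for a factor over its read frequency for the tag-only sample. Reads came from pools of yeast-expressed, GST-fused human transcription factors on glutathione beads, barcoded with DNA and mixed with that sample, which were incubated with 200 nmole of a random double-stranded 16-mer DNA library in Tris/NaCl/DTT/glycerol buffer at room temperature for 30 min. After washing, the pools were crosslinked with 0.1% formaldehyde, proximity-ligated with BsaI/T4 ligase for 1 h at 37 °C, PCR-amplified and sequenced on an Illumina NextSeq500.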

For the next assay, the target named is T2, ELK1 (Homo sapiens, UniProt P19419 1-428).
T2 sequence: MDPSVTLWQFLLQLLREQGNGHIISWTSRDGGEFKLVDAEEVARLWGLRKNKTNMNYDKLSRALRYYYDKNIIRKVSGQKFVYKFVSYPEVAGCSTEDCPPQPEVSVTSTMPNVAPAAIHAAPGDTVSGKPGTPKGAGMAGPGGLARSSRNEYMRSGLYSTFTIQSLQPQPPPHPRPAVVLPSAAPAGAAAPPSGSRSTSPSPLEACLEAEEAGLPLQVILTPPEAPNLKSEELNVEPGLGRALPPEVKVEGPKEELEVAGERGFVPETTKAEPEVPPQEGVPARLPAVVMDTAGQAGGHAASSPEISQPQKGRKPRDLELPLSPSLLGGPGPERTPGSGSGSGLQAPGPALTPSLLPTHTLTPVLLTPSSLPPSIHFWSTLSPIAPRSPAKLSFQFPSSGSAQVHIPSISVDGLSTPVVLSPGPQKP
The following applies: protein: recombinant; tags: N-terminal GST; dsDNA, one strand shown. The procedure, abridged: as §1

The target of a further assay is T3, GABPA (Homo sapiens, UniProt Q06546 1-454).
T3 sequence: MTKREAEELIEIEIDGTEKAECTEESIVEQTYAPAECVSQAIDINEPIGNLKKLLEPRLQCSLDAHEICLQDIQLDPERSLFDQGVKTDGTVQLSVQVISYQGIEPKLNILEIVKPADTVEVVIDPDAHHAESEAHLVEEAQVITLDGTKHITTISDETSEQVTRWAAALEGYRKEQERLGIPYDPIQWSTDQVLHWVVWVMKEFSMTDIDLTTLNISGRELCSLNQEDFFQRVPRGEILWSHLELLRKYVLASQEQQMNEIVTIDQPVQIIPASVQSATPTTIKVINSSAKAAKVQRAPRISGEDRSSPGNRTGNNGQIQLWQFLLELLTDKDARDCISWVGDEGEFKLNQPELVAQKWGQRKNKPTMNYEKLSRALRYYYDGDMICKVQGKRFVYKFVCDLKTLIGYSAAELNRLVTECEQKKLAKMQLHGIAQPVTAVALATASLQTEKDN
The following applies: protein: recombinant; tags: N-terminal GST; dsDNA, one strand shown. In a few lines:
as §1

Another assay has as its target T4, ERG (Homo sapiens, UniProt P11308 1-479).
T4 sequence: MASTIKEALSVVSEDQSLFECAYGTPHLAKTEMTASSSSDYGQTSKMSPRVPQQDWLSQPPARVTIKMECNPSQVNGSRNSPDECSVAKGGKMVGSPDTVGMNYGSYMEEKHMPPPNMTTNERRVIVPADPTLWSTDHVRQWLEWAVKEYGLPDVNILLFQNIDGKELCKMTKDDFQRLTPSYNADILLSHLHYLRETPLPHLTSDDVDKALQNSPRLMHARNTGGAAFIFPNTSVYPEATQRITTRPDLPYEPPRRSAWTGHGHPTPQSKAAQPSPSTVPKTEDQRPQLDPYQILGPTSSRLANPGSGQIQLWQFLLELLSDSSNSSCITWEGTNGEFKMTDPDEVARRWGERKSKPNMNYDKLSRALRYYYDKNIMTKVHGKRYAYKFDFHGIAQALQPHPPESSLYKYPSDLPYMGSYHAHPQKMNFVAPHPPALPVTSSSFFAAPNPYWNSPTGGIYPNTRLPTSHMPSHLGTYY
The following applies: protein: recombinant; tags: N-terminal GST; dsDNA, one strand shown. The procedure, abridged: as §1

Another assay has as its target ELF1 (Homo sapiens, UniProt P32519 1-619). To be noted: protein: recombinant; tags: N-terminal GST; dsDNA, one strand shown. In a few lines: as §1
The target in another assay is T5, EHF (Homo sapiens, UniProt Q9NZC4 1-300).
T5 sequence: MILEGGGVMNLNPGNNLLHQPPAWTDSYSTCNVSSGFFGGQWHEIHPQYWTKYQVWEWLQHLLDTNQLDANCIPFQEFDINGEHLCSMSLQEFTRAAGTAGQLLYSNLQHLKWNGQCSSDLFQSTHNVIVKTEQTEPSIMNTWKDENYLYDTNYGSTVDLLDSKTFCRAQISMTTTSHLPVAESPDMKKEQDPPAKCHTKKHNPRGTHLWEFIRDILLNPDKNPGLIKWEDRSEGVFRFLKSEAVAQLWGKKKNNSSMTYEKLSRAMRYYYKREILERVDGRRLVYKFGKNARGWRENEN
The following applies: protein: recombinant; tags: N-terminal GST; dsDNA, one strand shown. The procedure, abridged:
as §1

A further assay addresses SPI1 (Homo sapiens, UniProt P17947 1-270). To be noted: protein: recombinant; tags: N-terminal GST; dsDNA, one strand shown. The procedure, abridged: as §1
A further assay concerns the target SPIB (Homo sapiens, UniProt Q01892 1-262). The following applies: protein: recombinant; tags: N-terminal GST; dsDNA, one strand shown. In a few lines: as §1
A further assay has as its target T6, ELK3 (Homo sapiens, UniProt P41970 1-407).
T6 sequence: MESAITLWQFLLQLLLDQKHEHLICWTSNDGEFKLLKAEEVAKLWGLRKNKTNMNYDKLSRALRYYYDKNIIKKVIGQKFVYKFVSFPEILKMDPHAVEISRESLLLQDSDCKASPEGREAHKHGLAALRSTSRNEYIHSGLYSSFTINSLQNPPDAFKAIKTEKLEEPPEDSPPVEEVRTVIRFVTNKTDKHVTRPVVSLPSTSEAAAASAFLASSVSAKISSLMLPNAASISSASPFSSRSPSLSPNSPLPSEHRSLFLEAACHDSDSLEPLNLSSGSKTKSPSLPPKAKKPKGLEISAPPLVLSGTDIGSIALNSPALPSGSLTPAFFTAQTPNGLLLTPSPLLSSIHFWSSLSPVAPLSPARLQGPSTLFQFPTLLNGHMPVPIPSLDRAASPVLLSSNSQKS
The following applies: protein: recombinant; tags: N-terminal GST; dsDNA, one strand shown. The procedure, abridged: as §1

A further assay has as its target T7, FEV (Homo sapiens, UniProt Q99581 1-238).
T7 sequence: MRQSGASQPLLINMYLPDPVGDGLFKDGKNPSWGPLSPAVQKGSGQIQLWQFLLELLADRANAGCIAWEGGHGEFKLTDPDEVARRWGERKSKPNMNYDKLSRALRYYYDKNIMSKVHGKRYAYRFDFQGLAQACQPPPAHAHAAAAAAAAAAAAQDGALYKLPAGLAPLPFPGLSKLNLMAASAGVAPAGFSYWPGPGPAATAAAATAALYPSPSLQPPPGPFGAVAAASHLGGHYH
The following applies: protein: recombinant; tags: N-terminal GST; dsDNA, one strand shown. The procedure, abridged: as §1

For the next assay, the target named is ETV5 (Homo sapiens, UniProt P41161 1-510). The following applies: protein: recombinant; tags: N-terminal GST; dsDNA, one strand shown. In a few lines:
as §1

The next assay addresses HSF1 (Homo sapiens, UniProt Q00613 1-529). To be noted: protein: recombinant; tags: N-terminal GST; chain copies: 3; dsDNA, one strand shown. In a few lines:
as §1

For a further assay, the target named is T8, SPIC (Homo sapiens, UniProt Q8N5J4 1-248).
T8 sequence: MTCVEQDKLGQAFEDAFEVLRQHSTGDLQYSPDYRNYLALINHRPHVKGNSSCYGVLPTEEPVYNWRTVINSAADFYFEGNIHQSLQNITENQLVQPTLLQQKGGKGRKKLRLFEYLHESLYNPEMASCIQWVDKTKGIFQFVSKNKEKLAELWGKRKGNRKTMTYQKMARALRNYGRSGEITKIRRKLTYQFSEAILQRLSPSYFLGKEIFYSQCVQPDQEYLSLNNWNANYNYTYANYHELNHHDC
The following applies: protein: recombinant; tags: N-terminal GST; dsDNA, one strand shown. In a few lines:
as §1

In the next assay the target is ELF4 (Homo sapiens, UniProt Q99607 1-663). To be noted: protein: recombinant; tags: N-terminal GST; dsDNA, one strand shown. In a few lines:
as §1

For a further assay, the target named is T9, ELK4 (Homo sapiens, UniProt P28324-2 1-405).
T9 sequence: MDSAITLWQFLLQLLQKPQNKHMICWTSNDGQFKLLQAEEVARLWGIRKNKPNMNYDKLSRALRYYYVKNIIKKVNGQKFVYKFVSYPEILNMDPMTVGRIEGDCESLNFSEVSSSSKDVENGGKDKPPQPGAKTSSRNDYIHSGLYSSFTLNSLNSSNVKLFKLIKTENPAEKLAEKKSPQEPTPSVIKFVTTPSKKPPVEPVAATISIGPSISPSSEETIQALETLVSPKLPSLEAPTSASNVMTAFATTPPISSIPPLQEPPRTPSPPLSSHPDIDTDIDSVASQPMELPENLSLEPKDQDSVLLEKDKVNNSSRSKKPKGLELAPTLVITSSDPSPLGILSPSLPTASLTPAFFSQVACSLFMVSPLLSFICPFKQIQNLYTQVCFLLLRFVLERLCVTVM
To be noted: protein: recombinant; tags: N-terminal GST; dsDNA, one strand shown. The procedure, abridged:
as §1

In the next assay the target is T10, ETV2 (Homo sapiens, UniProt O00321 1-342).
T10 sequence: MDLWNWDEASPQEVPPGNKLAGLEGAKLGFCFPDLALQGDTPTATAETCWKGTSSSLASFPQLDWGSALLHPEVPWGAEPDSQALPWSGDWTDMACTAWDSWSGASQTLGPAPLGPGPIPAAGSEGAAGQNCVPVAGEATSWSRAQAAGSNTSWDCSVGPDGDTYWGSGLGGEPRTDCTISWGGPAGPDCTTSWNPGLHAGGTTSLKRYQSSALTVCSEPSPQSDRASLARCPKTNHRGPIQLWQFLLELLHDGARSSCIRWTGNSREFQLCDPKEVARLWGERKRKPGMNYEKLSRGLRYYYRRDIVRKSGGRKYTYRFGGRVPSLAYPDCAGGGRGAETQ
To be noted: protein: recombinant; tags: N-terminal GST; dsDNA, one strand shown. In a few lines: as §1

For another assay, the target named is CRX (Homo sapiens, UniProt O43186 1-299). The following applies: protein: recombinant; tags: N-terminal GST; dsDNA, one strand shown. In a few lines: as §1
Sequence of CRX (O43186 whole entry): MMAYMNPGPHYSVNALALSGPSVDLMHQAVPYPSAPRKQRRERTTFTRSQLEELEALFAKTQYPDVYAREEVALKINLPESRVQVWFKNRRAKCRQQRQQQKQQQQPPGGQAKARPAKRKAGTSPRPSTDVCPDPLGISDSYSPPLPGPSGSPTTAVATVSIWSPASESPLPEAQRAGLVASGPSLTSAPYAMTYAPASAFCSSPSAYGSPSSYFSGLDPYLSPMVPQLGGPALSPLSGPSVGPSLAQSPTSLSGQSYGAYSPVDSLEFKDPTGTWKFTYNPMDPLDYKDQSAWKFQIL
The target of another assay is ETV1 (Homo sapiens, UniProt P50549 1-477). The following applies: protein: recombinant; tags: N-terminal GST; dsDNA, one strand shown. The procedure, abridged: as §1
Sequence of ETV1 (P50549 whole entry): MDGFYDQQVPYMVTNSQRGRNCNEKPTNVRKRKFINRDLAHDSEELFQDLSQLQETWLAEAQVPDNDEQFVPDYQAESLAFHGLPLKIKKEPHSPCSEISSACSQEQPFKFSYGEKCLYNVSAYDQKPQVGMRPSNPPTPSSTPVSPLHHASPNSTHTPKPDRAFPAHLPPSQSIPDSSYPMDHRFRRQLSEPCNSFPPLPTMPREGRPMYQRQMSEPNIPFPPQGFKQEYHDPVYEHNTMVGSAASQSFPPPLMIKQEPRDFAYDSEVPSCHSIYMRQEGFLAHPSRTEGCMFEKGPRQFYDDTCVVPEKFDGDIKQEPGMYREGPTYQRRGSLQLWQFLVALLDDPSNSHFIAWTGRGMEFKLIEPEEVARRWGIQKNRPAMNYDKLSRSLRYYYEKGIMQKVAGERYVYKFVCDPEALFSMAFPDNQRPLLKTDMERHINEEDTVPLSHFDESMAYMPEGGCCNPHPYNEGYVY

Sequence of ETV5 (P41161 whole entry): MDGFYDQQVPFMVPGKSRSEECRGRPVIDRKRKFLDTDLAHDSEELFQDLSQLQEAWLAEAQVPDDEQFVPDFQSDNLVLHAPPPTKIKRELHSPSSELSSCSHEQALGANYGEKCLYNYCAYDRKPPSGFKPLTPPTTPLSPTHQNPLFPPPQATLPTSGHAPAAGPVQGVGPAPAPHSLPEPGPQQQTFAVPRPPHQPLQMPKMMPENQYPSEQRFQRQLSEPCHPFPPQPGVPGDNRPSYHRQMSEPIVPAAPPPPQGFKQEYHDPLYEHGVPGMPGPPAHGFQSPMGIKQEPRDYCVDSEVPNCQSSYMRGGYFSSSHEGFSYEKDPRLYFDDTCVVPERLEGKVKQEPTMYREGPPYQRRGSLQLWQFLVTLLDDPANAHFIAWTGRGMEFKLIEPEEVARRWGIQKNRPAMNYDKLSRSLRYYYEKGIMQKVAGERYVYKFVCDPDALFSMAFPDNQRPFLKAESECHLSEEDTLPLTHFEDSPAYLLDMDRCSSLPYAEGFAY
Sequence of ELF4 (Q99607 whole entry): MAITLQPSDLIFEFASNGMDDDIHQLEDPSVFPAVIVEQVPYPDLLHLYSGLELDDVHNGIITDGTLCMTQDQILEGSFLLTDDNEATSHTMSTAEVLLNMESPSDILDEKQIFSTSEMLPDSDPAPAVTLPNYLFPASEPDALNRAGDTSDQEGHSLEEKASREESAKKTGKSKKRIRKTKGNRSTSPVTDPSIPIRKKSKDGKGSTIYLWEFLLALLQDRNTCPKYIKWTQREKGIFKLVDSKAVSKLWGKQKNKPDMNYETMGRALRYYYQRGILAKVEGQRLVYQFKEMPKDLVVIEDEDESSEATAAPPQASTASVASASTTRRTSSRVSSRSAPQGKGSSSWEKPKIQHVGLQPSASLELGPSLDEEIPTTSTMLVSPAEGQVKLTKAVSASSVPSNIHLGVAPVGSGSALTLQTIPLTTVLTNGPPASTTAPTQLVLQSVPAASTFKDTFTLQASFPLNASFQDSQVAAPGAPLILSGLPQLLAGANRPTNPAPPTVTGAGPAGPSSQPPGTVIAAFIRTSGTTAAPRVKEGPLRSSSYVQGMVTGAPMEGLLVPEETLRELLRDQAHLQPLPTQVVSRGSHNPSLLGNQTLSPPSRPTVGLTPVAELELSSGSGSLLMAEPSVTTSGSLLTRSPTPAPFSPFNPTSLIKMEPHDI
Sequence of HSF1 (Q00613 whole entry): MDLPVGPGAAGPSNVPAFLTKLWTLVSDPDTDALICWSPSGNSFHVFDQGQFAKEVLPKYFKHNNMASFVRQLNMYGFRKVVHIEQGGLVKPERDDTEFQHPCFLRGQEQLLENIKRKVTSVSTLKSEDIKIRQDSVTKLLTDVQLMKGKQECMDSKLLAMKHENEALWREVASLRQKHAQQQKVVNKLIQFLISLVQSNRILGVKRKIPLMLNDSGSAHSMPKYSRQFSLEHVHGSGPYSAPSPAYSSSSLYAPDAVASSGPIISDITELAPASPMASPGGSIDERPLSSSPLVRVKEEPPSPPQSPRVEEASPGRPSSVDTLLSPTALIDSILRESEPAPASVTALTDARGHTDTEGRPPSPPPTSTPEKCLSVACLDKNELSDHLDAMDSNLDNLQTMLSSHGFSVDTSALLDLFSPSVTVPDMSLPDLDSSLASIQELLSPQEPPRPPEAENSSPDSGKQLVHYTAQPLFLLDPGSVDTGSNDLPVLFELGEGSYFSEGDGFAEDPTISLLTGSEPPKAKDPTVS
Sequence of ELF1 (P32519 whole entry): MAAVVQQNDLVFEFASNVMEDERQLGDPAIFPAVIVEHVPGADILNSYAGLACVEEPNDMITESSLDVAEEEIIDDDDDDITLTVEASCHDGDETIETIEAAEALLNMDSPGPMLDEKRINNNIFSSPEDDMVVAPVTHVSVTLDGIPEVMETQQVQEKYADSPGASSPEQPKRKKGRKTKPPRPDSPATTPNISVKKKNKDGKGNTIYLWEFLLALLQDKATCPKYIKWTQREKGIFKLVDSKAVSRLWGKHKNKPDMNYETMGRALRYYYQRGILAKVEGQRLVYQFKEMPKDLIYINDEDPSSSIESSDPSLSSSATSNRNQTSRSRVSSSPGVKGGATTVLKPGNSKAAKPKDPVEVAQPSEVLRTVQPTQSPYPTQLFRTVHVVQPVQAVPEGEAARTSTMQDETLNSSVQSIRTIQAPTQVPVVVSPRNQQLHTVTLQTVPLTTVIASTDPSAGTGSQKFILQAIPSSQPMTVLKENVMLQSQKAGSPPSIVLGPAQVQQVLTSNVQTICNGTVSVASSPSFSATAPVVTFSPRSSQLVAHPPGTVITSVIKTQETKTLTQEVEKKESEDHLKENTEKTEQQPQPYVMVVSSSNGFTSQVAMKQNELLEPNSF
Sequence of SPIB (Q01892 whole entry): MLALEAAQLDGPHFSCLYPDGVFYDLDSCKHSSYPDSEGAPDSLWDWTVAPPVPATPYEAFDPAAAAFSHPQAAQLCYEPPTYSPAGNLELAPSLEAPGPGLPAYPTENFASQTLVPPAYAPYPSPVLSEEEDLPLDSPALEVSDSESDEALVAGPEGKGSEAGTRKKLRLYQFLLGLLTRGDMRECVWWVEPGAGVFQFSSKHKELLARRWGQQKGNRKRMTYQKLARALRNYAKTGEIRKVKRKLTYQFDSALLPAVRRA

With GCCTAT, the binding signal is 1.18 fold enrichment (6-mer frequency, TF over GST control) in the assay with FLI1; 1.3 fold enrichment (6-mer frequency, TF over GST control) in the assay with ELK1; 1.21 fold enrichment (6-mer frequency, TF over GST control) with GABPA; 1.23 fold enrichment (6-mer frequency, TF over GST control) with ERG; 1.39 fold enrichment (6-mer frequency, TF over GST control) with ELF1; 1.17 fold enrichment (6-mer frequency, TF over GST control) in the assay with EHF. Besides, the binding signal was 1.13 fold enrichment (6-mer frequency, TF over GST control) with SPI1; 1.21 fold enrichment (6-mer frequency, TF over GST control) with SPIB; 1.27 fold enrichment (6-mer frequency, TF over GST control) with ELK3; 1.16 fold enrichment (6-mer frequency, TF over GST control) in the assay with FEV; 1.3 fold enrichment (6-mer frequency, TF over GST control) in the assay with ETV5; 1.07 fold enrichment (6-mer frequency, TF over GST control) in the assay with HSF1. The binding signal with SPIC is 1.12 fold enrichment (6-mer frequency, TF over GST control); with ELF4, 1.18 fold enrichment (6-mer frequency, TF over GST control); with ELK4 it was 1.31 fold enrichment (6-mer frequency, TF over GST control); with ETV2 it was 1.2 fold enrichment (6-mer frequency, TF over GST control); with CRX it was 1.3 fold enrichment (6-mer frequency, TF over GST control); in the assay with ETV1 it was 1.09 fold enrichment (6-mer frequency, TF over GST control).
